# IL-1B inflam inh: inflammasome signaling inhibition, IL-1 beta readout | THP-1 LPS/ATP IL-1B secretion, AlphaLISA, 16 h; stronger effect = lower value | activity change, % at 57.5 µM | 4.7% of 360,000 active; in the data active means activity change below about -50%; inconclusive means mostly about -30% to -49%; further: on the % scale 0 is the no-effect control and ±100 the full control effect
#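 Secreted IL-1B measured by AlphaLISA bead assay after 16 h compound exposure of THP-1 cells; compounds (final up to 57.5 uM) added 1 h before LPS (250 ng/mL) and ATP (1.25 mM) stimulation; lower signal means less secretion.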
# TDP1 block: TDP1 (human) enzyme inhibition. Potency, µM (series often up to 130 µM), without a hit: at the highest dose activity change, negative = inhibition, hits mostly inhibitors. Q9NUW8. AID 485290. 0.28% of 350,000 active. recombinant TDP1, AlphaScreen DNA substrate cleavage; further: potency means the concentration at half of the fitted maximal effect; on the % scale 0 is the no-effect control and ±100 the full control effect; nearly all actives have a fitted effect of over 40% in size
# Target sequence (Q9NUW8 whole entry, looked up): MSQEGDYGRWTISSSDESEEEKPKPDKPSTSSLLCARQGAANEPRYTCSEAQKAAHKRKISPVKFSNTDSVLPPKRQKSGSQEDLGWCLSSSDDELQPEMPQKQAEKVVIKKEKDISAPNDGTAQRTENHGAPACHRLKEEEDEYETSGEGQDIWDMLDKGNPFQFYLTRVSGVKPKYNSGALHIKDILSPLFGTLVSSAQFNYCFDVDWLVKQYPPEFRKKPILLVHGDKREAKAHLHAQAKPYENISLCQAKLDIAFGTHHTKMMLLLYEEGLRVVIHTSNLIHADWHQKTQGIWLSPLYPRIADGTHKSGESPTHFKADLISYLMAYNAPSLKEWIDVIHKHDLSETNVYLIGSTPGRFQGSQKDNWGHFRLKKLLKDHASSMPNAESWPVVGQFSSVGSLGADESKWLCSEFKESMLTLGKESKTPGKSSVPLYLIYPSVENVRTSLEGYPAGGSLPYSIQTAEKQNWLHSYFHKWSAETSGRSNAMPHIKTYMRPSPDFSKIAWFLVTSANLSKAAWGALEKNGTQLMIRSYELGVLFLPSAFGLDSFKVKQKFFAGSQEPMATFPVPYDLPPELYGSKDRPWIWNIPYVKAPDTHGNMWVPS
#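 E. coli-derived human Tdp1, 1 nM final. Cpd preinc 15 min RT; substrate 15 nM final, 5 min RT; AS bead mix 10 ug/ml final, 10 min RT. Signal loss = tyrosine-FITC cleavage. No-enzyme wells = max signal.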
# TGFb inhibitor: inhibitors of TGF-b signaling; HepG2 CAGA-GFP TGF-b/SMAD3 reporter, GFP fluorescence, 18 h; TGF-beta stimulated, 500 pg/mL final; Potency, µM (titrated, usually from 46.1 µM), inactives show at the highest dose activity, negative = inhibition, usual class: inhibitors; 1.2% of 410,000 active; further: potency means the concentration at half of the fitted maximal effect; on the % scale 0 is the no-effect control and ±100 the full control effect; nearly all actives have a fitted effect of over 65% in size
#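 Inhibition was scored as loss of TGF-beta-induced (500 pg/mL final, 18 hours, 37 degrees C) GFP in HEPG2 cells carrying a CAGA-GFP reporter, in DMEM with 1% FBS. Well GFP was summed per cell; Activity was normalised to unstimulated and stimulated DMSO wells, then concentration-response fitting.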
# TDP1 cell noCPT: qHTS for Inhibitors of human tyrosyl-DNA phosphodiesterase 1 (TDP1): qHTS in cells in absence of CPT | DT40 Tdp1-/- hTDP1 cells, no CPT, ATP luminescence, 48 h | Potency, µM (doses to about 46.2 µM), without a hit: at the highest dose activity change, negative = growth inhibition, most hits filed as inhibitors | 15% of 420,000 active; further: potency means the concentration at half of the fitted maximal effect; on the % scale 0 is the no-effect control and ±100 the full control effect; nearly all actives have a fitted effect of over 55% in size
#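 Seeded 400 DT40-hTDP1 cells/well (vehicle DMSO, no 20 nM CPT); pinned compounds; ≥48 hr at 37 °C; CellTiter-Glo luminescence as viability measure.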
# HepG2 tox-1: HepG2 cytotoxicity, counter-screen for TGF-b inhibitors; HepG2 CAGA-GFP viability, ATP luminescence, 18 h; Potency, µM (titrated, usually from 46.1 µM), inactives show at the highest dose activity change, negative = cytotoxicity, actives largely listed as cytotoxic; 0.76% of 410,000 active; AID 588856; further: potency means the concentration at half of the fitted maximal effect
#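 HepG2 CAGA-GFP cells (1000/well, DMEM with 1% FBS) received compound, then TGF-beta at 500 pg/mL final, and were incubated 18 hours at 37 degrees C. Viability was read by CellTiter-Glo luminescence. Media-only wells were set as complete cell-killing and DMSO as no toxicity.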
# DT40 TDP1 CPT: DT40-hTDP1 cell growth loss with CPT. chicken DT40 Tdp1-/-;hTDP1 cells + 20 nM CPT, ATP luminescence, 48 h. Potency, µM (highest dose often 46.2 µM), for the others: top-dose activity change, negative = growth inhibition, most hits filed as inhibitors. 12% of 420,000 active; further: potency means the concentration at half of the fitted maximal effect; on the % scale 0 is the no-effect control and ±100 the full control effect; nearly all actives have a fitted effect of over 55% in size
#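 Chicken DT40 Tdp1-/- cells stably complemented with human TDP1 were seeded at 400 cells/well in medium containing 20 nM camptothecin, exposed to pin-transferred compounds, and grown at 37 °C for at least 48 hr. Viability was read as ATP luminescence.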
# TGFb CAGA inh: confirmation of TGF-b signaling inhibitors in HepG2 reporter cells; shares compounds with TGFb inhibitor; HepG2 CAGA-GFP TGF-b reporter, GFP fluorescence, 18 h; cells stimulated with TGF-beta, 500 pg/mL; Potency, µM (doses to about 46.1 µM), for the others: top-dose activity, negative = inhibition, actives largely listed as inhibitors; 63% of 1,600 active; AID 720534; further: potency means the concentration at half of the fitted maximal effect; on the % scale 0 is the no-effect control and ±100 the full control effect; nearly all actives have a fitted effect of over 65% in size
# HepG2 tox-2: toxic to HepG2 cells in TGF-b counterscreen; shares compounds with TGFb inhibitor; HepG2 CAGA-GFP viability, ATP luminescence, 18 h; cells stimulated with TGF-beta, 500 pg/mL; Potency, µM (titrated, usually from 46.1 µM), inactives show top-dose activity, negative = cytotoxicity, hits mostly inhibitors; 27% of 1,600 active; AID 720535; further: potency means the concentration at half of the fitted maximal effect; on the % scale 0 is the no-effect control and ±100 the full control effect; nearly all actives have a fitted effect of over 70% in size
# CCL64 TGFb inh: blocks TGF-b signaling in CCL64 reporter cells; shares compounds with TGFb inhibitor; CCL64 CAGA-GFP reporter, TGF-b stimulated, GFP fluorescence, 18 h; Potency, µM (series often up to 46.1 µM), without a hit: at the highest dose activity, negative = inhibition, usual class: inhibitors; 41% of 1,600 active; AID 720536; further: potency means the concentration at half of the fitted maximal effect; nearly all actives have a fitted effect of over 65% in size
# COP TGFb inh: blocks TGF-b signaling in HepG2 COP reporter. 3% of 1,600 active. Potency, µM (series often up to 46.1 µM), for the others: top-dose activity, negative = inhibition, most hits filed as inhibitors. HepG2 COP-GFP TGF-b reporter, GFP fluorescence, 18 h; cells stimulated by added recombinant TGF-beta. shares compounds with TGFb inhibitor. AID 720537; further: potency means the concentration at half of the fitted maximal effect; nearly all actives have a fitted effect of over 70% in size
# * marks the source's active call; other numbers are inactive results; ? = inconclusive; nt = no result shown; [ ] = another dose, or the depositor's remark. Hits are enriched below; roughly 18% of the tested compounds scored in any of these assays. Unless noted, the call rests on the fitted dose curve; in most records, active means well fitted curve in the direction sought with a large enough effect; inconclusive means small, poorly fitted or top-dose-only effect, or another doubt; inactive means no such curve, though single readings can be large; an effect the other way counts as inactive or inconclusive.
SMILES,IL-1B inflam inh,TDP1 block,TGFb inhibitor,TDP1 cell noCPT,HepG2 tox-1,DT40 TDP1 CPT,TGFb CAGA inh,HepG2 tox-2,CCL64 TGFb inh,COP TGFb inh
COc1ccc(-c2nc3c4ccccc4ccn3c2Cc2ccc(C)cc2)cc1OC,-12.9,nt,12.6µM*,20.6µM*,-13.5%,?,25.9µM*,-17.0%,18.4µM*,14.9%
NC(=O)[C@@H]1C[C@]2(NC(=O)NC2=O)c2cc(F)ccc2O1,nt,nt,nt,-9.0%,nt,14.7%,nt,nt,nt,nt
CC[N+]1(CC(=O)c2ccc(OC)cc2)CCCCC1,nt,nt,4.9%,-13.8%,6.6%,10.4%,nt,nt,nt,nt
CC(=O)NNC(=O)CN1C(=O)/C(=C/c2ccccc2)SC1=S,-13.0,-3.8%,-3.1%,17.9%,-15.7%,-9.0%,nt,nt,nt,nt
COc1cccc(-c2noc(COc3ccc(C(C)(C)C)cc3)n2)c1,nt,-13.5%,35.4%,-0.9%,28.4%,-12.3%,nt,nt,nt,nt
C[C@]12c3[nH]c4ccc(Cl)cc4c3CCN1C(=O)[C@@H](CC(=O)NCCC1=CCCCC1)C[C@@H]2C(=O)N1CCOCC1,-25.3,0.7%[56.1 µM],?,16.4µM*,-26.1%,11.6µM*,16.4µM*,-9.0%,?,2.0%
O=C1OCCN1C(=O)[C@H]1[C@H](c2ccccc2)C(c2cccc(Cl)c2)=NN1c1ccc(Br)cc1,0.0,-9.6%[56.1 µM],?,-10.8%,-15.4%,-12.5%,?,-16.8%,22.7%,3.1%
O=C(Nc1cccc(NC(=O)c2cccs2)c1)c1ccc([N+](=O)[O-])o1,-101.8*,-1.9%,5.62µM*,3.66µM*,22.4µM*,3.26µM*,5.17µM*,20.6µM*,11.6µM*,?
O=C(Nc1ccc2c(c1)CCCN2C(=O)c1cccs1)c1c(F)cccc1F,-26.9,2.4%,-10.1%,?,-5.0%,?,nt,nt,nt,nt
OCCCNc1cc(-c2ccnc(Nc3cccc(Cl)c3)n2)ccn1,-108.3*,2.5%,0.282µM*,0.164µM*,-4.6%,0.146µM*,0.058µM*,0.231µM*,0.184µM*,26.5%
CC(C)Oc1ccccc1C1(c2ccccc2)NC(=O)NC1=O (centres undefined),-7.5,nt,3.0%,?,2.5%,6.2%,nt,nt,nt,nt
COc1cc(N)c(Cl)cc1C(=O)N[C@@H]1CCN(CCCOc2ccc(F)cc2)C[C@@H]1OC,nt,0.0%,nt,nt,nt,nt,nt,nt,nt,nt
Clc1nc2ccccc2nc1-c1ccccc1,2.0,1.3%,-11.6%,-23.4%,-7.6%,-16.7%,nt,nt,nt,nt
COc1ccc(CC(N)c2csc(NC(=O)Nc3ccccc3C(C)C)n2)cc1 (centres undefined),?,nt,5.62µM*,16.4µM*,-106.3%,8.2µM*,?,?,?,?
CCC(C)Oc1cc(-c2ccnc(Nc3cccc(Cl)c3)n2)ccn1 (centres undefined),-85.8*,-1.2%,7.08µM*,?,2.4%,?,5.8µM*,?,6.51µM*,42.0%
CC(=O)Nc1ccc(N=Cc2c(O)c(C(=O)Nc3ccccc3)cc3ccccc23)cc1,56.7,-2.9%,7.08µM*,16.4µM*,-46.1%,?,-9.2%,11.6µM*,4.61µM*,54.7%
COc1ccccc1C1=NS(=O)(=O)N(C)C(C(=O)Nc2cc(OC)c(OC)c(OC)c2)=C1,nt,2.9%,-4.3%,?,-20.0%,?,nt,nt,nt,nt
S=C(NCc1ccco1)N1CCC(c2nc3ccccc3o2)CC1,-15.5,6.1%,-18.7%,16.0%,-17.5%,-2.4%,nt,nt,nt,nt
CCc1ccc(OCC(=O)N/N=C/c2cc([N+](=O)[O-])ccc2N2CCOCC2)cc1,-15.5,2.3%,-4.4%,?,-0.3%,?,nt,nt,nt,nt
Cc1sc2ncnc(N3CCC(C(=O)Nc4nc(-c5cccs5)cs4)CC3)c2c1C,28.5,3.5%,?,8.2µM*,-1.2%,10.3µM*,7.31µM*,?,?,26.7%

# High-throughput results as filed in PubChem BioAssay.
